This experiment has as its target PROP1 (Homo sapiens, UniProt O75360 56-141, F88S). As to the kind of experiment: PBM; 200 nM protein, PBS. The conditions noted are these: dsDNA, one strand shown.
Sequence of PROP1 (O75360 56-141 F88S): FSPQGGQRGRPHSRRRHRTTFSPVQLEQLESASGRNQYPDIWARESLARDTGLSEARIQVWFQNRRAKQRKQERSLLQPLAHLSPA
Take AATATGAA: the binding signal is 7.42 upbm affinity estimate (log intensity, higher = more binding, comparable within an allelic series).

Take AGGCCAGG: the binding signal is 6.49 upbm affinity estimate (log intensity, higher = more binding, comparable within an allelic series).

As to GGCATGAC, the binding signal was 6.7 upbm affinity estimate (log intensity, higher = more binding, comparable within an allelic series).

For the sequence AAAAATTT, the binding signal is 7.46 upbm affinity estimate (log intensity, higher = more binding, comparable within an allelic series).

On to AATCTATA, for which the binding signal is 7.56 upbm affinity estimate (log intensity, higher = more binding, comparable within an allelic series).

On to CCCGGGAA, for which the binding signal was 6.66 upbm affinity estimate (log intensity, higher = more binding, comparable within an allelic series).

As for GCGGACGC, the binding signal was 6.56 upbm affinity estimate (log intensity, higher = more binding, comparable within an allelic series).

Consider GGGTCGGA, for which the binding signal is 6.58 upbm affinity estimate (log intensity, higher = more binding, comparable within an allelic series).

On to CCGACCGG, for which the binding signal was 6.35 upbm affinity estimate (log intensity, higher = more binding, comparable within an allelic series).

Take AGGCTCCG: the binding signal is 6.8 upbm affinity estimate (log intensity, higher = more binding, comparable within an allelic series).

Take AGAGCCGG: the binding signal is 6.47 upbm affinity estimate (log intensity, higher = more binding, comparable within an allelic series).

For CGCGTCCC, the binding signal is 6.52 upbm affinity estimate (log intensity, higher = more binding, comparable within an allelic series).

On to GCTAGACC, for which the binding signal is 6.62 upbm affinity estimate (log intensity, higher = more binding, comparable within an allelic series).

Regarding GCCATGGC, the binding signal is 6.74 upbm affinity estimate (log intensity, higher = more binding, comparable within an allelic series).

Turning to AGTCTGCG, the binding signal was 6.68 upbm affinity estimate (log intensity, higher = more binding, comparable within an allelic series).

Turning to AGTAAATA, the binding signal was 7.6 upbm affinity estimate (log intensity, higher = more binding, comparable within an allelic series).

Consider GCAAATAA, for which the binding signal is 7.34 upbm affinity estimate (log intensity, higher = more binding, comparable within an allelic series).

Regarding GGCCACCA, the binding signal is 6.75 upbm affinity estimate (log intensity, higher = more binding, comparable within an allelic series).

CGATGCCC: the binding signal is 6.71 upbm affinity estimate (log intensity, higher = more binding, comparable within an allelic series).

On to GACAGGGC, for which the binding signal is 6.47 upbm affinity estimate (log intensity, higher = more binding, comparable within an allelic series).

As for GCCTGCGA, the binding signal is 6.59 upbm affinity estimate (log intensity, higher = more binding, comparable within an allelic series).

With AGCTCCCG, the binding signal is 6.46 upbm affinity estimate (log intensity, higher = more binding, comparable within an allelic series).

In the case of AATTCAAC, the binding signal is 7.25 upbm affinity estimate (log intensity, higher = more binding, comparable within an allelic series).

In the case of ATGCCAGC, the binding signal was 6.73 upbm affinity estimate (log intensity, higher = more binding, comparable within an allelic series).

As for CCAGGGTC, the binding signal is 6.62 upbm affinity estimate (log intensity, higher = more binding, comparable within an allelic series).

For the sequence GCTCGGAC, the binding signal was 6.68 upbm affinity estimate (log intensity, higher = more binding, comparable within an allelic series).

CCTGTTAG: the binding signal is 7.19 upbm affinity estimate (log intensity, higher = more binding, comparable within an allelic series).

In the case of AGCCTGGC, the binding signal was 6.67 upbm affinity estimate (log intensity, higher = more binding, comparable within an allelic series).

On to GTCAGGAC, for which the binding signal was 6.86 upbm affinity estimate (log intensity, higher = more binding, comparable within an allelic series).

As for CGCGGTCC, the binding signal is 6.49 upbm affinity estimate (log intensity, higher = more binding, comparable within an allelic series).

As for AGGACACC, the binding signal was 6.75 upbm affinity estimate (log intensity, higher = more binding, comparable within an allelic series).

Regarding ATTATGGG, the binding signal is 7.21 upbm affinity estimate (log intensity, higher = more binding, comparable within an allelic series).

For ACCGAGAG, the binding signal is 6.73 upbm affinity estimate (log intensity, higher = more binding, comparable within an allelic series).

Consider AAGGGAGT, for which the binding signal was 6.82 upbm affinity estimate (log intensity, higher = more binding, comparable within an allelic series).

CCCGCGCA: the binding signal is 6.76 upbm affinity estimate (log intensity, higher = more binding, comparable within an allelic series).

Consider GGTGCACC, for which the binding signal was 6.7 upbm affinity estimate (log intensity, higher = more binding, comparable within an allelic series).

For GACATTAC, the binding signal is 7.27 upbm affinity estimate (log intensity, higher = more binding, comparable within an allelic series).

As to CGCGAACC, the binding signal was 6.71 upbm affinity estimate (log intensity, higher = more binding, comparable within an allelic series).

Take GGAGCAGA: the binding signal is 6.82 upbm affinity estimate (log intensity, higher = more binding, comparable within an allelic series).

AGGGCCGC: the binding signal is 6.5 upbm affinity estimate (log intensity, higher = more binding, comparable within an allelic series).

These data come from publication PMC11006913.
